{"source": "a collection of fitness landscapes (doi:10.1126/science.1257360)", "parents": {"B1": {"name": "PhoQ; a variant is named by its letters at X, in order, P23837 (parent)", "chain": "MKKLLRLFFPLSLRVRFLLATAAVVLVLSLAYGMVALIGYSVSFDKTTFRLLRGESNLFYTLAKWENNKLHVELPENIDKQSPTMTLIYDENGQLLWAQRDVPWLMKMIQPDWLKSNGFHEIEADVNDTSLLLSGDHSIQQQLQEVREDDDDAEMTHSVAVNVYPATSRMPKLTIVVVDTIPVELKSSYMVWSWFIYVLSANLLLVIPLLWVAAWWSLRPIEALAKEVRELEEHNRELLNPATTRELTSLVRNLNRLLKSERERYDKYRTTLTDLTHSLKTPLXXLQXXLRSLRSEKMSVSDAEPVMLEQISRISQQIGYYLHRASMRGGTLLSRELHPVAPLLDNLTSALNKVYQRKGVNISLDISPEISFVGEQNDFVEVMGNVLDNACKYCLEFVEISARQTDEHLYIVVEDDGPGIPLSKREVIFDRGQRVDTLRPGQGVGLAVAREITEQYEGKIVAGESMLGGARMEVIFGRQHSAPKDE"}}, "note": "Over roughly 140,000 sequences, “enrichment ratio after two sorts for PhoP signalling” has its median near 0; the highest 2% begin near 11. For the sample, the highest values were picked, then their nearest neighbours and some sequences at random.", "data": [{"variants_of": "B1", "assay": "enrichment ratio after two sorts for PhoP signalling (ratio (wild type AVST 3.29)); higher = more functional", "settings": "with PhoP (E. coli)", "values": [{"variant": "SCGR", "enrichment ratio": "≤ 0.25"}, {"variant": "GTVR", "enrichment ratio": "≤ 0.25"}, {"variant": "SFSS", "enrichment ratio": "≤ 0.25"}, {"variant": "VDHN", "enrichment ratio": "≤ 0.25"}, {"variant": "ILLE", "enrichment ratio": "≤ 0.25"}, {"variant": "DHMC", "enrichment ratio": "≤ 0.25"}, {"variant": "FYNT", "enrichment ratio": "≤ 0.25"}, {"variant": "ANLF", "enrichment ratio": 10.7}, {"variant": "KIQT", "enrichment ratio": "≤ 0.25"}, {"variant": "ISLD", "enrichment ratio": "≤ 0.25"}, {"variant": "ETRK", "enrichment ratio": "≤ 0.25"}, {"variant": "RGAM", "enrichment ratio": "≤ 0.25"}, {"variant": "FFAM", "enrichment ratio": "≤ 0.25"}, {"variant": "QGAM", "enrichment ratio": 13}, {"variant": "TGAM", "enrichment ratio": 13}, {"variant": "SHAM", "enrichment ratio": 8.88}, {"variant": "NGAM", "enrichment ratio": "≤ 0.25"}, {"variant": "NHAM", "enrichment ratio": "≤ 0.25"}, {"variant": "QGWM", "enrichment ratio": 9.7}, {"variant": "SRAM", "enrichment ratio": "≤ 0.25"}, {"variant": "VRAM", "enrichment ratio": "≤ 0.25"}, {"variant": "TRAM", "enrichment ratio": 15.1}, {"variant": "THAM", "enrichment ratio": 18.6}, {"variant": "EKVL", "enrichment ratio": "≤ 0.25"}, {"variant": "YQEF", "enrichment ratio": "≤ 0.25"}, {"variant": "KAPT", "enrichment ratio": "≤ 0.25"}, {"variant": "IGGQ", "enrichment ratio": "≤ 0.25"}, {"variant": "TDAM", "enrichment ratio": 17.8}, {"variant": "YHAM", "enrichment ratio": "≤ 0.25"}, {"variant": "LTAM", "enrichment ratio": "≤ 0.25"}, {"variant": "TFGM", "enrichment ratio": 1.64}, {"variant": "TFTM", "enrichment ratio": 3.86}, {"variant": "NIAM", "enrichment ratio": "≤ 0.25"}, {"variant": "GGAM", "enrichment ratio": 18.2}, {"variant": "TFAM", "enrichment ratio": 18.6}, {"variant": "KDAM", "enrichment ratio": "≤ 0.25"}, {"variant": "LYIW", "enrichment ratio": "≤ 0.25"}, {"variant": "VRDS", "enrichment ratio": "≤ 0.25"}, {"variant": "TDFA", "enrichment ratio": "≤ 0.25"}, {"variant": "AKMD", "enrichment ratio": "≤ 0.25"}, {"variant": "PTMI", "enrichment ratio": "≤ 0.25"}, {"variant": "AYMI", "enrichment ratio": 0.272}, {"variant": "ADMI", "enrichment ratio": 12.7}, {"variant": "TKMI", "enrichment ratio": 38.2}, {"variant": "TDMI", "enrichment ratio": 27.6}, {"variant": "LTMI", "enrichment ratio": 0.673}, {"variant": "ADFA", "enrichment ratio": "≤ 0.25"}, {"variant": "TKMG", "enrichment ratio": 7.64}, {"variant": "AKMI", "enrichment ratio": 12.8}, {"variant": "AIMI", "enrichment ratio": 5.72}, {"variant": "LVPL", "enrichment ratio": "≤ 0.25"}, {"variant": "PNNY", "enrichment ratio": "≤ 0.25"}, {"variant": "WLFH", "enrichment ratio": "≤ 0.25"}, {"variant": "PLHT", "enrichment ratio": "≤ 0.25"}, {"variant": "QAAQ", "enrichment ratio": "≤ 0.25"}, {"variant": "EGTK", "enrichment ratio": "≤ 0.25"}, {"variant": "APAS", "enrichment ratio": "≤ 0.25"}, {"variant": "ALRD", "enrichment ratio": "≤ 0.25"}, {"variant": "ALMD", "enrichment ratio": "≤ 0.25"}, {"variant": "ALMG", "enrichment ratio": 6.08}, {"variant": "TDMK", "enrichment ratio": 11.7}, {"variant": "ATYI", "enrichment ratio": "≤ 0.25"}, {"variant": "LTMK", "enrichment ratio": "≤ 0.25"}, {"variant": "ALMI", "enrichment ratio": 17.6}, {"variant": "ATPA", "enrichment ratio": "≤ 0.25"}, {"variant": "KDMK", "enrichment ratio": "≤ 0.25"}, {"variant": "ATMI", "enrichment ratio": 19.9}, {"variant": "NVRS", "enrichment ratio": "≤ 0.25"}, {"variant": "HGKV", "enrichment ratio": "≤ 0.25"}, {"variant": "KGKP", "enrichment ratio": "≤ 0.25"}, {"variant": "NFLN", "enrichment ratio": 0.688}, {"variant": "AFWR", "enrichment ratio": "≤ 0.25"}, {"variant": "KSLF", "enrichment ratio": "≤ 0.25"}, {"variant": "ASTS", "enrichment ratio": 9.85}, {"variant": "ASLF", "enrichment ratio": 12.2}, {"variant": "ASNS", "enrichment ratio": "≤ 0.25"}, {"variant": "VRLC", "enrichment ratio": "≤ 0.25"}, {"variant": "NSLF", "enrichment ratio": "≤ 0.25"}, {"variant": "ASHK", "enrichment ratio": "≤ 0.25"}, {"variant": "ASLM", "enrichment ratio": 15.3}, {"variant": "ASFM", "enrichment ratio": 6.83}, {"variant": "ASLC", "enrichment ratio": 16.7}, {"variant": "ASLV", "enrichment ratio": 18.7}, {"variant": "ADLV", "enrichment ratio": 8.2}]}]}
